Bioassay records as filed in PubChem BioAssay.
TDP1 cell CPT = DT40-hTDP1 cell growth loss with CPT; chicken DT40 Tdp1-/-;hTDP1 cells + 20 nM CPT, ATP luminescence, 48 h; Potency, µM (series often up to 46.2 µM), inactives show top-dose activity change, negative = growth inhibition, most hits filed as inhibitors; 420,000 compounds, 12% hits; further: nearly all actives have a fitted effect of over 55% in size
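Chicken DT40 Tdp1-/- cells stably complemented with human TDP1 were seeded at 400 cells/well in medium containing 20 nM camptothecin, exposed to pin-transferred compounds, and grown at 37 °C for at least 48 hr. Viability was read as ATP luminescence.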
12-LOX inh = ALOX12 (human) lipoxygenase inhibition; P18054; purified 12hLO, xylenol orange hydroperoxide absorbance; Potency, µM (doses to about 108 µM), for the others: at the top dose activity change, negative = inhibition, most hits filed as inhibitors; 580,000 compounds, 1.1% hits; AID 1671190
Target sequence (P18054 whole entry, looked up): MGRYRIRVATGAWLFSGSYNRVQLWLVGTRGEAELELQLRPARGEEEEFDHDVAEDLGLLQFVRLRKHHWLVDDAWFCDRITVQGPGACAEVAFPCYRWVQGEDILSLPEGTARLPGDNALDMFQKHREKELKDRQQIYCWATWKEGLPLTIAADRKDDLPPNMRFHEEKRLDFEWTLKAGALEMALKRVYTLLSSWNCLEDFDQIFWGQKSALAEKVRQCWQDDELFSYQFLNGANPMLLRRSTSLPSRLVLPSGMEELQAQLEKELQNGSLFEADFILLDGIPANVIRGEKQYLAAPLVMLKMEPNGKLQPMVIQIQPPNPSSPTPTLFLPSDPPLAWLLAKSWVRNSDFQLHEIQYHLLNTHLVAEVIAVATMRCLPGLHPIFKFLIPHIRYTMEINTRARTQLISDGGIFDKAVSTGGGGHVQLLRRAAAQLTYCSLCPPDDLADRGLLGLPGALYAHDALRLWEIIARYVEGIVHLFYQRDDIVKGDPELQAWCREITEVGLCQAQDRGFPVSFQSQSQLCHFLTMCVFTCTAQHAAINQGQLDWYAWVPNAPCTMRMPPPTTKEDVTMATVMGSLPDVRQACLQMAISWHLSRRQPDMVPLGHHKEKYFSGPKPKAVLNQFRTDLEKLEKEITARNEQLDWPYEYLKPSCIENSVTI
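Hydroperoxide product was detected by ferrous iron/xylenol orange as the 573 to 405 nm absorbance ratio. Arachidonic acid at 40 uM (final) was turned over for 30 min at room temperature by 150 nM human 12hLO, pH 7.0 Hepes buffer, after 15 min compound preincubation.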
TDP1 cell noCPT = qHTS for Inhibitors of human tyrosyl-DNA phosphodiesterase 1 (TDP1): qHTS in cells in absence of CPT | DT40 Tdp1-/- hTDP1 cells, no CPT, ATP luminescence, 48 h | Potency, µM (highest dose often 46.2 µM), for inactives: at the highest dose activity change, negative = growth inhibition, actives largely listed as inhibitors | 420,000 compounds, 15% hits; further: nearly all actives have a fitted effect of over 55% in size
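Compound effects on proliferation are scored in DT40 Tdp1-/-;hTDP1 cells in the absence of CPT. ATP levels (CellTiter-Glo luminescence) are recorded after a ≥48 hr, 37 °C incubation.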
ELG1 repair inh = ELG1-dependent DNA repair inhibition; HEK293T ELG1-luciferase reporter, luminescence, 16 h; DNA damage induced by 5-fluorouridine; Potency, µM (top dose mostly 46.1 µM), without a hit: at the top dose activity change, negative = inhibition, hits mostly inhibitors; 330,000 compounds, 2.3% hits; further: nearly all actives have a fitted effect of over 55% in size
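HEK293T cells expressing luciferase-tagged ELG1 (2,000/well) received 5-Fluorouridine plus compound or DMSO for 16 hr at 37 °C. Luciferase was read by ONE-Glo luminescence after 30 min at room temperature.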
RORg inh = ROR gamma (mouse) transcription inhibition | P51450 | 310,000 compounds, 5.4% hits | Potency, µM (titrated, usually from 53.6 µM), for inactives: at the highest dose activity change, negative = inhibition, actives largely listed as inhibitors | AID 2551 | Drosophila S2 Gal4-RORgamma UAS-luciferase reporter, 20 h; further: nearly all actives have a fitted effect of over 60% in size
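Compounds are pin-transferred onto Drosophila Schneider cells expressing a copper-inducible Gal4–ROR gamma transactivation domain fusion. After 1 hr, copper sulfate is added to 700 uM final; luciferase is read 20 hr later.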
VP16 counter = Gal4-VP16 reporter inhibition counter-screen; AID 2546; Drosophila S2 Gal4-VP16 UAS-luciferase, luminescence, 20 h; Potency, µM (series often up to 53.6 µM), for inactives: top-dose activity, negative = inhibition, most hits filed as inhibitors; 310,000 compounds, 3.5% hits;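 further: Gal4-VP16 expression switched on by copper sulfate through the metallothionein promoter; nearly all actives have a fitted effect of over 50% in size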
* marks the source's active call; other numbers are inactive results; ? = inconclusive; . = not tested or not shown; ! = not confirmed by another sample; [ ] = remark or other dose. Only some compounds are listed: those with a hit (about 15% of all), similar ones and a draw of the others. The call rests on the fitted dose curve; in most records, active means well fitted curve in the direction sought with a large enough effect; inconclusive means small, poorly fitted or top-dose-only effect, or another doubt; inactive means no such curve, though single readings can be large; an effect the other way counts as inactive or inconclusive. On the % scale 0 is the no-effect control and ±100 the full control effect; potency means the concentration at half of the fitted maximal effect.

SMILES | TDP1 cell CPT | 12-LOX inh | TDP1 cell noCPT | ELG1 repair inh | RORg inh | VP16 counter
COc1ccc(-n2ncc3c(SCC(=O)N4CCN(c5ccccc5OC)CC4)ncnc32)cc1 | ? | 36% | 21µM* | 16µM* | -1% | -6%
COc1ccc2[nH]cc(CCNc3ncnc4ccc(-c5c(C)noc5C)cc34)c2c1 | ? | -9% | ? | . | -3% | -14%
Cc1cc(C)c(C#N)c(SCc2cc(=O)oc3cc(C)c(O)cc23)n1 | . | -46% | . | . | . | .
O=C(NC1CCCC1)C1C(c2ccc(C(F)(F)F)cc2)=Nc2ccccc2N1C(=O)c1ccco1 (stereo not drawn) | 16µM* | -24% | ? | . | . | .
O=C(CS(=O)(=O)c1cccc2nsnc12)N1CCN(c2cccc(C(F)(F)F)c2)CC1 | 8.2µM* | -6% | 21µM* | . | . | .
CCc1ccc(NC(=S)NNC(=O)c2ccccc2OC(F)F)cc1 | . | . | . | -5% | -41% | ?
Cc1nn(C)cc1CNc1nc(C)c(-c2ccn(CC3COc4ccccc4O3)n2)s1 (stereo not drawn) | ? | 0% | 21µM* | . | . | .
NS(=O)(=O)c1cccc(NC(=O)c2cc(-c3cccs3)nc3ccccc23)c1 | 21µM* | ? | 15µM* | ? | 2% | -13%
O=C(c1ccc(Cl)cc1)c1coc2ccc(O)cc12 | ? | 248% | -23% | ? | 6% | ?
CCOC(=O)c1c(NC(=O)COc2ccccc2F)sc2c1CC(C)(C)NC2(C)C | 9.2µM* | -21% | 13µM* | ? | . | .
O=C1CCC[C@@H]2[C@H](Cc3ccccc3)[C@@H](O)C[C@@H]3CCN1[C@@H]32 | -21% | 1% | ? | . | . | .
CCNC(=S)N=Nc1c(O)[nH]c2ccc(C(C)C)cc12 | 5.2µM* | 11% | 5.2µM* | ? | 2.8µM* | 7.1µM*
CC(=O)c1ccc(NC(=O)Cn2c(=O)nc(-c3ccccc3)c3ccccc32)cc1 | 5% | -9% | -19% | . | . | .
C=CCc1ccccc1OCC(O)CN1CCN(Cc2ccc3c(c2)OCO3)CC1 (stereo not drawn) | 16µM*! | ? | ? | -28% | -3% | 2%
CCOc1ccc(NC(=S)Nc2cccnc2)cc1 | -4% | -29% | -9% | 6% | ? | 9%
CNC(=O)[C@@H]1CN(C(=O)Cn2nc(C(F)(F)F)cc2C)C[C@H]1c1n[nH]c(C)n1 | . | 30% | . | . | . | .
CCOc1cc(/C=N/NC(=O)c2ccccc2OCc2ccc(F)cc2)ccc1O | ? | 0% | 13µM* | 5.8µM* | . | .
OC[C@@H]1[C@@H](c2ccccc2)C(c2ccccc2)=NN1c1ccccc1 | ? | ? | 16µM* | ? | -26% | -15%
CCN(Cc1noc(C2CCC2)n1)C(=O)C1CCN(c2ccccc2)C1=O (stereo not drawn) | . | -16% | . | . | . | .
Cc1cnc(CC2CCCN(C(=O)C3(c4ccccc4)CC3)C2)n1Cc1ccc(F)cc1 (stereo not drawn) | . | 0% | . | . | . | .
CCOC(=O)Cn1c(=O)n(Cc2ccco2)c(=O)c2ccc(C(=O)NCCc3ccccc3)cc21 | 18µM* | -1% | 23µM* | ? | ? | -17%
C[C@H]1CN=C(Nc2ccccc2)N1CC1CCCCC1 | ? | -7% | ? | -16% | -12% | -7%
CCNC(=S)NNC(=O)Cn1nc(C)cc1C | -4% | 11% | -15% | -7% | 10µM* | -21%
Cc1ccccc1NC(=O)c1sc(NC(=O)COc2ccccc2)c(C#N)c1C | ? | -11% | 18µM* | 23µM* | 34% | -17%
CCCCn1c(NCc2ccc3c(c2)OCO3)nc2ccccc21 | ? | 339% | 26µM* | -14% | -10% | -6%
O=C1C(=O)N(c2nccs2)C(c2ccccc2F)/C1=C(\O)c1ccc2c(c1)OCCO2 (stereo not drawn) | ? | ? | 16µM* | ? | 1% | 5%
